Test systems include SK-MEL-2 melanoma; EKVX NSCLC; SN12C renal; UO-31 renal; TK-10 renal; ACHN renal; A498 renal; CCRF-CEM leukemia; MOLT-4 leukemia; SR leukemia; RPMI-8226 leukemia; OVCAR-8 ovarian; OVCAR-5 ovarian; OVCAR-4 ovarian; SK-OV-3 ovarian; IGROV1 ovarian; HS 578T breast; NCI/ADR-RES ovarian; OVCAR-3 ovarian.
Common to all, as to test: NCI-60 one-dose screen, 48 h (100 = growth as untreated, 0 = no growth, -100 = all killed)
What all share (conditions): 10 µM unless noted

Compounds without any hit were thinned out: in the full panel of roughly 83,000, 20% have a hit.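 The test compound was applied at a single concentration to cells in 96-well plates for 48 hours, and percent growth was recorded.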 A number with no mark means an inactive call. Calls of active or inactive are those of the source. The calls were made as follows: active = growth percent below 10; inactive = the rest.

As to `COc1cc(/C=C/C(=O)c2c(C)n([O-])c3cc(C)c(C)cc3[n+]2=O)cc(OC)c1OC`, the growth in the experiment on SK-MEL-2 melanoma is 69.6%; in the experiment with EKVX NSCLC it was 79.2%; in the experiment with SN12C renal, 72.8%; in the experiment on UO-31 renal, 14.2%; with TK-10 renal, 77%; in the experiment on ACHN renal, 69.2%. Moreover, the growth in the experiment on A498 renal is 41.8%; in the experiment on CCRF-CEM leukemia it was 38%; in the experiment with MOLT-4 leukemia, 44.3%; with SR leukemia, 29%; in the experiment with RPMI-8226 leukemia, 38.8%; with OVCAR-8 ovarian, 63.2%. The growth in the experiment with OVCAR-5 ovarian was 111%; in the experiment with OVCAR-4 ovarian, 73.3%; in the experiment with SK-OV-3 ovarian, 86.6%; in the experiment on IGROV1 ovarian, -21.3% (active); with HS 578T breast, 69%; in the experiment on NCI/ADR-RES ovarian it was 72%.

`COc1ccc2c(c1)/C(=C/c1c(-c3cc(OC)c(OC)c(OC)c3Br)nc3sccn13)C(=O)N2`: the growth with SK-MEL-2 melanoma was 87.3%; in the experiment with EKVX NSCLC, 84.6%; in the experiment with SN12C renal, 120%; in the experiment on UO-31 renal, 83.3%; in the experiment on TK-10 renal, 118%; in the experiment with ACHN renal it was 86.5%. Moreover, the growth was 108% in the experiment with A498 renal; 81% with CCRF-CEM leukemia; 73.2% in the experiment on MOLT-4 leukemia; 95.1% in the experiment on SR leukemia; 85.9% with RPMI-8226 leukemia; 99.6% with OVCAR-8 ovarian. The growth with OVCAR-5 ovarian was 105%; in the experiment with OVCAR-4 ovarian, 100%; with SK-OV-3 ovarian it was 96.6%; with IGROV1 ovarian, 45.7%; in the experiment with HS 578T breast, 83.2%; with NCI/ADR-RES ovarian it was 92.2%.

As to `Cn1c2ccccc2c2ssc(=S)c21`, the growth was 92.8% in the experiment with SK-MEL-2 melanoma; 39.5% with EKVX NSCLC; 116% with SN12C renal; 84% in the experiment on UO-31 renal; 111% in the experiment with TK-10 renal; 114% with ACHN renal. Also, the growth with A498 renal is 86.1%; with CCRF-CEM leukemia, 116%; in the experiment with MOLT-4 leukemia, 75.5%; with SR leukemia, 103%; in the experiment with RPMI-8226 leukemia, 124%; in the experiment on OVCAR-8 ovarian, 102%. Moreover, the growth in the experiment with OVCAR-5 ovarian is 99.7%; in the experiment with OVCAR-4 ovarian, 89.5%; with SK-OV-3 ovarian, 119%; with IGROV1 ovarian it was -26.5% (active); in the experiment with HS 578T breast, 70.3%.

Consider `C=C(C)[C@@H]1C/C=C(\COC(=O)[C@H](OC(C)=O)C(NC(=O)c2ccccc2)c2ccccc2)CC[C@H]2O[C@]2(C)CC/C=C(\C)CC1` (stereo partly drawn), for which the growth was 76.2% [5 µM] with SK-MEL-2 melanoma; 64.5% [5 µM] with EKVX NSCLC; 82.1% [5 µM] in the experiment on SN12C renal; 51.9% [5 µM] with UO-31 renal; 85.8% [5 µM] with TK-10 renal; 86.8% [5 µM] with ACHN renal. For the same compound, the growth was 84.9% [5 µM] in the experiment on A498 renal; -89.5% [5 µM] (active) in the experiment with CCRF-CEM leukemia; 17.6% [5 µM] in the experiment on MOLT-4 leukemia; 3.12% [5 µM] (active) in the experiment with SR leukemia; -6.61% [5 µM] (active) with RPMI-8226 leukemia; 86.7% [5 µM] in the experiment with OVCAR-8 ovarian. In addition, the growth in the experiment with OVCAR-5 ovarian is 88.7% [5 µM]; with OVCAR-4 ovarian it was 62.3% [5 µM]; in the experiment on SK-OV-3 ovarian it was 87.7% [5 µM]; with IGROV1 ovarian, 45.9% [5 µM]; in the experiment with HS 578T breast it was 79.5% [5 µM]; in the experiment on NCI/ADR-RES ovarian it was 62.9% [5 µM].

For the compound `CN1CCN(CC(O)COc2c(Br)c(Br)c(Br)c3c2OC(C)(C)C3)CC1` (stereo not drawn), the growth is 38.5% in the experiment on SK-MEL-2 melanoma; 87.7% with EKVX NSCLC; 92.5% with SN12C renal; -14.8% (active) with UO-31 renal; 74.1% with TK-10 renal; 77.9% in the experiment on ACHN renal. Further, the growth with A498 renal is 58.1%; with CCRF-CEM leukemia, 15.6%; with MOLT-4 leukemia, 18.3%; in the experiment with SR leukemia it was -26.4% (active); with RPMI-8226 leukemia, -11.3% (active); in the experiment with OVCAR-8 ovarian, 91.1%. Also, the growth with OVCAR-5 ovarian is 78.9%; in the experiment with OVCAR-4 ovarian, 82.3%; in the experiment on SK-OV-3 ovarian, 109%; in the experiment on IGROV1 ovarian, -66.9% (active); in the experiment with HS 578T breast, 55.5%; with NCI/ADR-RES ovarian it was 64.5%.

Turning to `C/C(=N\N=C1/SCC(=O)N1c1ccccc1)c1ccco1`, the growth in the experiment on SK-MEL-2 melanoma is 91.6%; in the experiment on EKVX NSCLC it was 105%; in the experiment on SN12C renal it was 131%; with UO-31 renal, 84.9%; with TK-10 renal, 96.9%; in the experiment with ACHN renal, 106%. Besides, the growth with A498 renal was 89.2%; in the experiment with CCRF-CEM leukemia, -63.9% (active); in the experiment with MOLT-4 leukemia, 112%; in the experiment with RPMI-8226 leukemia, 72.2%; in the experiment on OVCAR-8 ovarian, 103%; in the experiment with OVCAR-5 ovarian it was 117%. In addition, the growth is 146% in the experiment with OVCAR-4 ovarian; 115% in the experiment on SK-OV-3 ovarian; 60.8% in the experiment on IGROV1 ovarian; 104% in the experiment with HS 578T breast; 104% with NCI/ADR-RES ovarian.

For the compound `COc1cc(/C=C/C(=O)c2c(C)[n+]([O-])c3ccccc3[n+]2[O-])ccc1O`, the growth with SK-MEL-2 melanoma was 83.8%; with EKVX NSCLC, 84.5%; in the experiment on SN12C renal, 101%; with UO-31 renal it was 80.4%; in the experiment on TK-10 renal, 55.9%; with ACHN renal, 95.4%. Moreover, the growth in the experiment with A498 renal is 101%; in the experiment with CCRF-CEM leukemia, 124%; in the experiment on MOLT-4 leukemia, 126%; in the experiment with RPMI-8226 leukemia it was 104%; with OVCAR-8 ovarian it was 89.4%; with OVCAR-5 ovarian, 110%. Besides, the growth is 155% in the experiment on OVCAR-4 ovarian; 97.8% in the experiment on SK-OV-3 ovarian; 61.4% in the experiment on IGROV1 ovarian; 99.4% in the experiment on HS 578T breast; 104% with NCI/ADR-RES ovarian.

For `Cc1cccc(NC(=O)CCc2ccc(N3C(N)=NC(N)=NC3(C)C)cc2)c1`, the growth in the experiment on SK-MEL-2 melanoma was 59.9%; in the experiment with EKVX NSCLC it was 55.6%; in the experiment on SN12C renal, 30.3%; in the experiment with UO-31 renal it was 115%; in the experiment with TK-10 renal it was 82.5%; in the experiment with ACHN renal, 101%. The growth with A498 renal was 95.2%; with CCRF-CEM leukemia, 31.1%; with MOLT-4 leukemia it was 50.5%; in the experiment on RPMI-8226 leukemia, 32%; with OVCAR-8 ovarian, 47.7%; in the experiment on OVCAR-5 ovarian, 46.7%. Moreover, the growth in the experiment on OVCAR-4 ovarian was 51.7%; in the experiment with OVCAR-3 ovarian, 65.6%; in the experiment with HS 578T breast, 91.4%; in the experiment with NCI/ADR-RES ovarian it was 95.6%.

Regarding `CCC(C)Nc1ccc(N)cc1` (stereo not drawn), the growth is 7.8% (active) with SK-MEL-2 melanoma; 8.66% (active) with EKVX NSCLC; 10.5% in the experiment on SN12C renal; -2.85% (active) in the experiment on UO-31 renal; 45.4% with TK-10 renal; 46% in the experiment on ACHN renal. Further, the growth is 91.9% in the experiment with A498 renal; 12.8% in the experiment on CCRF-CEM leukemia; -13.7% (active) in the experiment with MOLT-4 leukemia; -25.4% (active) in the experiment on RPMI-8226 leukemia; 74% with OVCAR-5 ovarian; -4.82% (active) in the experiment with OVCAR-4 ovarian. In addition, the growth in the experiment on SK-OV-3 ovarian is 38.5%; in the experiment with OVCAR-3 ovarian, -42.9% (active); in the experiment with HS 578T breast, 78.9%; with NCI/ADR-RES ovarian, 70.6%.

Turning to `CCCCNC(=O)Oc1ccc(/C(=C(/CC)Cc2ccccc2)c2ccc(OCCCN(C)C)cc2)cc1`, the growth in the experiment with SK-MEL-2 melanoma is 86.8%; in the experiment with EKVX NSCLC it was 67.5%; in the experiment on SN12C renal, 82.8%; with UO-31 renal, 60.5%; in the experiment on TK-10 renal, 91.9%; in the experiment on ACHN renal it was 92.5%. The growth is 76.2% with A498 renal; 77.1% in the experiment on CCRF-CEM leukemia; 63.4% in the experiment on MOLT-4 leukemia; 22% in the experiment on SR leukemia; 42.8% in the experiment on RPMI-8226 leukemia; 87% in the experiment on OVCAR-8 ovarian. Further, the growth in the experiment on OVCAR-5 ovarian is 85.6%; in the experiment with OVCAR-4 ovarian, 74.8%; with IGROV1 ovarian, 71.1%; with OVCAR-3 ovarian, 85.2%; in the experiment with HS 578T breast, 84.4%; with NCI/ADR-RES ovarian it was 87.2%.

For the origin of these results see PubChem BioAssay (NCI).
